In PubChem BioAssay (EPA / NIEHS):
Calls of active or inactive are those of the source. The calls were made as follows: active = hit-call score of the fitted dose curve at least 0.9, where 1 is the maximum; inactive = score below 0.9.

Columns and labels:
[1] = molecular target: Bile acid receptor (Homo sapiens) (UniProt Q96RI1); experiment: ATG_IR1_CIS: Attagene CIS-FACTORIAL HepG2 Assay for human Nuclear Receptor Subfamily 1 Group H Member 4 (NR1H4), IR1 submotif (AID 2282946); conditions: IR1 reporter transcription, actives raise or lower the signal
How it was run: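 Fluorescence of capillary-separated, HpaI-digested RT-PCR reporter products gave IR1-element mRNA induction in HepG2 cells 24 h after dosing. Endogenous transcription factors drove the cis-regulated reporters; activity was fitted bidirectionally against DMSO.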

[2] = ATG_GRE_CIS: Attagene CIS-FACTORIAL HepG2 Assay for human Glucocorticoid Response Elements (GRE) (AID 2282947); conditions: HepG2 GRE cis-reporter, Attagene multiplex mRNA; actives raise or lower the signal
How it was run: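 Read-out: fluorescent reporter-transcript fragments separated by capillary electrophoresis after RT-PCR. Transiently transfected HepG2 cells carrying cis-element-driven reporter units were dosed for 24 h; gain or loss of signal fitted against DMSO control.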

[3] = ATG_ISRE_CIS: Attagene CIS-FACTORIAL HepG2 Assay for human Interferon Regulatory Factor 1 (IRF1) binding to an Interferon-Stimulated Response Element (ISRE) (AID 2282948); conditions: HepG2 ISRE cis-reporter (Attagene), mRNA transcription readout; actives raise or lower the signal
How it was run: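 Uses HepG2 liver cells transfected with cis-regulated reporters and measures mRNA 24 h post-dosing through RT-PCR, primer-extension labelling and capillary electrophoresis, with DMSO as negative control.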

[4] = ATG_M_32_CIS: Attagene CIS-FACTORIAL HepG2 Assay for M32 Transcription Factor (Internal Marker) (AID 2282949); conditions: HepG2 Attagene cis-factorial M32 reporter, mRNA; actives raise or lower the signal;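 also: background control marker of the multiplexed CIS panel rather than a real target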
How it was run: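 Using DMSO as baseline, bidirectional curve fits were applied to reporter mRNA signals. These came from transiently transfected HepG2 cells exposed for 24 h, with RNA analysed by RT-PCR, FAM primer extension, HpaI digestion and CE.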

[5] = ATG_M_06_CIS: Attagene CIS-FACTORIAL HepG2 Assay for M06 Transcription Factor (Internal Marker) (AID 2282950); conditions: HepG2 Attagene CIS-FACTORIAL M06 internal marker reporter; actives raise or lower the signal
How it was run: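 Read-out is fluorescence of labelled reporter cDNA fragments resolved by capillary electrophoresis after RT-PCR. Cells: HepG2 carrying transfected cis-promoter reporter units, treated 24 h. Gain or loss of signal fitted relative to DMSO.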

[6] = molecular target: Hypoxia-inducible factor 1-alpha (Homo sapiens) (UniProt Q16665); experiment: ATG_HIF1a_CIS: Attagene CIS-FACTORIAL HepG2 Assay for human Hypoxia Inducible Factor 1 (HIF1A) (AID 2282951); conditions: HepG2 Attagene cis-factorial HIF1a reporter transcription; actives raise or lower the signal
How it was run: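 Dosed 24 h, transfected HepG2 cells yielded total RNA whose reporter transcripts were RT-PCR-amplified and sized by capillary electrophoresis using fluorescent labelling; DMSO defined baseline, with gain and loss of signal both fitted.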

[7] = molecular target: Hepatocyte nuclear factor 6 (Homo sapiens) (UniProt Q9UBC0); experiment: ATG_HNF6_CIS: Attagene CIS-FACTORIAL HepG2 Assay for human Hepatocyte Nuclear Factor 6 (HNF6) (AID 2282952); conditions: HepG2 Attagene cis-factorial HNF6 reporter transcription; actives raise or lower the signal
How it was run: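 Endogenous transcription factor activity in human HepG2 liver cells was captured through cis-regulated reporter constructs. After 24 h treatment, reporter mRNA was measured by RT-PCR with capillary electrophoresis, and activity was fitted in both directions relative to DMSO.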

[8] = ATG_MRE_CIS: Attagene CIS-FACTORIAL HepG2 Assay for human Metal Responsive Element (MRE) (AID 2282954); conditions: HepG2 MRE cis-reporter transcription, Attagene multiplex; actives raise or lower the signal
How it was run: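 RT-PCR/capillary electrophoresis readout of reporter mRNA, 24 h post-dosing, in HepG2 cells transfected with multiplexed cis-regulated reporter constructs. Gain or loss of signal fitted bidirectionally against DMSO baseline.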

[9] = ATG_PBREM_CIS: Attagene CIS-FACTORIAL HepG2 Assay for human Phenobarbital-responsive Enhancer Module (PBREM) (AID 2282955); conditions: HepG2 PBREM cis-reporter, Attagene multiplexed transcription; actives raise or lower the signal
How it was run: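 Transfected liver-derived HepG2 cells exposed 24 h; PBREM reporter transcript quantified via RT-PCR and capillary electrophoresis, with activity in either direction referenced to DMSO.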

[10] = molecular target: Paired box protein Pax-6 (Homo sapiens) (UniProt P26367); experiment: ATG_Pax6_CIS: Attagene CIS-FACTORIAL HepG2 Assay for human Paired Box 6 (PAX6) (AID 2282956); conditions: HepG2 CIS-FACTORIAL PAX6 reporter transcription, RNA readout; actives raise or lower the signal
How it was run: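 DMSO-referenced bidirectional fits of reporter mRNA fluorescence; HepG2 with transient cis-promoter MRTUs, 24 h post-dose, RT-PCR plus capillary electrophoresis detection.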

[11] = ATG_PXRE_CIS: Attagene CIS-FACTORIAL HepG2 Assay for human Pregnane X Receptor Element (PXRE) (AID 2282957); conditions: HepG2 Attagene CIS-FACTORIAL PXRE reporter, mRNA; actives raise or lower the signal
How it was run: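 Endogenous transcription factor activity in HepG2 was gauged through induction of reporter mRNA driven by a cis-regulating promoter element, sampled 24 h post-treatment. Activity was fitted in both directions against DMSO negative control.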

[12] = ATG_PPRE_CIS: Attagene CIS-FACTORIAL HepG2 Assay for human Peroxisome Proliferator-activated Response Element (PPRE) (AID 2282958); conditions: HepG2 PPRE cis-element reporter, Attagene transcription factor profiling; actives raise or lower the signal
How it was run: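 Measured endpoint: PPRE-controlled reporter mRNA, detected by RT-PCR and capillary electrophoresis fluorescence, from transiently transfected HepG2 cells 24 h after dosing. Curves fitted in both directions using DMSO baseline.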

[13] = ATG_RORE_CIS: Attagene CIS-FACTORIAL HepG2 Assay for human RAR-related Orphan Receptor Element (RORE) (AID 2282959); conditions: HepG2 Attagene cis-factorial RORE reporter, mRNA; actives raise or lower the signal
How it was run: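 Transiently transfected HepG2 reporter cells were treated 24 h. Reporter transcripts were detected by RT-PCR and capillary electrophoresis, with bidirectional fitting against DMSO.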

[14] = ATG_Sox_CIS: Attagene CIS-FACTORIAL HepG2 Assay for human SRY-box transcription factor (SOX) (AID 2282960); conditions: HepG2 Attagene cis-factorial SOX reporter, mRNA; actives raise or lower the signal
How it was run: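 Gain- or loss-of-signal endpoint, fitted bidirectionally with DMSO as negative control. Based on reporter mRNA from transfected HepG2 cells harvested 24 h post-treatment and quantified via RT-PCR and capillary electrophoresis.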

[15] = molecular target: Transcription factor Sp1 (Homo sapiens) (UniProt P08047); experiment: ATG_Sp1_CIS: Attagene CIS-FACTORIAL HepG2 Assay for human Specificity Protein 1 (Sp1) (AID 2282961); conditions: HepG2 Sp1 cis-reporter transcription, actives raise or lower the signal
How it was run: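 Endpoint reflects endogenous Sp1 transcriptional activity, not an exogenous fusion protein: HepG2 cells with transfected cis-regulated reporters, 24 h dosing, RT-PCR/capillary electrophoresis mRNA read-out, DMSO-normalised bidirectional fit.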

[16] = ATG_SREBP_CIS: Attagene CIS-FACTORIAL HepG2 Assay for human Sterol Regulatory Element Binding (SREBP) (AID 2282962); conditions: HepG2 Attagene cis-factorial SREBP reporter, mRNA; actives raise or lower the signal
How it was run: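 In this cis-format assay, HepG2 liver cells express reporters controlled by promoter elements responsive to native transcription factors. Exposure lasts 24 h; reporter mRNA fluorescence from capillary electrophoresis gives the signal, fitted bidirectionally against DMSO.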

[17] = molecular target: Signal transducer and activator of transcription 3 (Homo sapiens) (UniProt P40763); experiment: ATG_STAT3_CIS: Attagene CIS-FACTORIAL HepG2 Assay for human Signal Transducer and Activator of Transcription 3 (STAT3) (AID 2282963); conditions: HepG2, Attagene cis-factorial STAT3 reporter transcription; actives raise or lower the signal
How it was run: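 Readout: fluorescent reporter mRNA fragments resolved by capillary electrophoresis. Setup: HepG2 transfected with MRTUs reporting endogenous transcription-factor activity, dosed 24 h. Gain or loss of signal fitted bidirectionally against DMSO control.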

[18] = ATG_TA_CIS: Attagene CIS-FACTORIAL HepG2 Assay for human TA Basal Promoter (AID 2282964); conditions: HepG2 Attagene CIS-factorial TA basal promoter reporter; actives raise or lower the signal
How it was run: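 Read-out: fluorescent reporter-transcript fragments resolved by capillary electrophoresis after RT-PCR and HpaI digestion. Source: HepG2 cells carrying transiently transfected multi-reporter cis constructs, treated 24 h. Endpoint fitted bidirectionally relative to DMSO.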

[19] = molecular target: Heat shock factor protein 1 (Homo sapiens) (UniProt Q00613); experiment: ATG_HSE_CIS: Attagene CIS-FACTORIAL HepG2 Assay for human Heat Shock Transcription Factor 1 (HSE) (AID 2282953); conditions: HepG2 HSE cis-reporter, Attagene RNA transcription; actives raise or lower the signal
How it was run: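 HepG2, transient MRTU transfection, cis-promoter reporters (endogenous TF activity). 24 h compound. RNA → oligo(dT) RT → PCR → 6-FAM primer extension → HpaI cut → CE. Bidirectional fit vs DMSO.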

[20] = ATG_TCF_b_cat_CIS: Attagene CIS-FACTORIAL HepG2 Assay for human T-Cell-Factor with beta-catenin (TCF/b-cat) (AID 2282965); conditions: HepG2 TCF/beta-catenin cis-reporter transcription, actives raise or lower the signal
How it was run: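 HepG2, transient MRTU transfection, cis-element-driven reporters (endogenous TFs). 24 h compound exposure. Readout: reporter mRNA by RT-PCR + 6-FAM primer extension, HpaI digest, capillary electrophoresis. Gain/loss fit vs DMSO baseline.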

Measured: outcome

Bile acid receptor (Homo sapiens), sequence (Q96RI1 whole entry, looked up): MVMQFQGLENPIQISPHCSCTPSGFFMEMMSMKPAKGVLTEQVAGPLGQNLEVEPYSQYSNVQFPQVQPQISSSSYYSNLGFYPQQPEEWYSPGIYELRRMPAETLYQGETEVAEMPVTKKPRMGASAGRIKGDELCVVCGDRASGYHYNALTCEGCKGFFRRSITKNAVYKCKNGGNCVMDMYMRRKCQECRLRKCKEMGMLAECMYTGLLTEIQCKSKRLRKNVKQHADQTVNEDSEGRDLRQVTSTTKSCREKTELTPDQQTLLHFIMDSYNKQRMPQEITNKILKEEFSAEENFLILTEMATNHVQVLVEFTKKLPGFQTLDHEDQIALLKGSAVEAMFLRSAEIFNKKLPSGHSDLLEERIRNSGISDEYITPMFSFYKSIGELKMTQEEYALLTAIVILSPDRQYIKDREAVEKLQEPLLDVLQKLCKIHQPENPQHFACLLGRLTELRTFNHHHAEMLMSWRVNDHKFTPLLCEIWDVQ
Signal transducer and activator of transcription 3 (Homo sapiens), sequence (P40763 whole entry, looked up, the tested form may be a part): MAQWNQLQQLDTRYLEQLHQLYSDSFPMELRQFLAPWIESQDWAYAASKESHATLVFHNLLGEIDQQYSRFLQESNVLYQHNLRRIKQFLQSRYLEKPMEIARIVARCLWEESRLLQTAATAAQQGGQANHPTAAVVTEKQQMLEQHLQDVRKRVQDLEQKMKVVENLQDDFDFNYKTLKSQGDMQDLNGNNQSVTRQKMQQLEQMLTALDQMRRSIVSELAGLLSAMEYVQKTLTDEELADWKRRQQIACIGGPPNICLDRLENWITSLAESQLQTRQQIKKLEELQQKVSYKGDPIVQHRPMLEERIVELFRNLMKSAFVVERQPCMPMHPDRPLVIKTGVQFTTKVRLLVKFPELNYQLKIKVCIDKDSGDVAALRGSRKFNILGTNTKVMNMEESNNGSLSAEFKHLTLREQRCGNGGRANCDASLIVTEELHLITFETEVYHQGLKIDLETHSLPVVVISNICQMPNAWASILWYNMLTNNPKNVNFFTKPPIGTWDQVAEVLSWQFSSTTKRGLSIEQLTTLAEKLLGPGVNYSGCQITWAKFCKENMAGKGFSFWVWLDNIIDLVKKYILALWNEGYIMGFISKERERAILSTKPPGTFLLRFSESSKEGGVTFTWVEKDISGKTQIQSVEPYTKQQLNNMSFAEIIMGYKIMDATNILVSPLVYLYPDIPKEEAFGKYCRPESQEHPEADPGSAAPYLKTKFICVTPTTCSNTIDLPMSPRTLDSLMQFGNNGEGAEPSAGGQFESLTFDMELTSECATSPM
Transcription factor Sp1 (Homo sapiens), sequence (P08047 whole entry, looked up, the tested form may be a part): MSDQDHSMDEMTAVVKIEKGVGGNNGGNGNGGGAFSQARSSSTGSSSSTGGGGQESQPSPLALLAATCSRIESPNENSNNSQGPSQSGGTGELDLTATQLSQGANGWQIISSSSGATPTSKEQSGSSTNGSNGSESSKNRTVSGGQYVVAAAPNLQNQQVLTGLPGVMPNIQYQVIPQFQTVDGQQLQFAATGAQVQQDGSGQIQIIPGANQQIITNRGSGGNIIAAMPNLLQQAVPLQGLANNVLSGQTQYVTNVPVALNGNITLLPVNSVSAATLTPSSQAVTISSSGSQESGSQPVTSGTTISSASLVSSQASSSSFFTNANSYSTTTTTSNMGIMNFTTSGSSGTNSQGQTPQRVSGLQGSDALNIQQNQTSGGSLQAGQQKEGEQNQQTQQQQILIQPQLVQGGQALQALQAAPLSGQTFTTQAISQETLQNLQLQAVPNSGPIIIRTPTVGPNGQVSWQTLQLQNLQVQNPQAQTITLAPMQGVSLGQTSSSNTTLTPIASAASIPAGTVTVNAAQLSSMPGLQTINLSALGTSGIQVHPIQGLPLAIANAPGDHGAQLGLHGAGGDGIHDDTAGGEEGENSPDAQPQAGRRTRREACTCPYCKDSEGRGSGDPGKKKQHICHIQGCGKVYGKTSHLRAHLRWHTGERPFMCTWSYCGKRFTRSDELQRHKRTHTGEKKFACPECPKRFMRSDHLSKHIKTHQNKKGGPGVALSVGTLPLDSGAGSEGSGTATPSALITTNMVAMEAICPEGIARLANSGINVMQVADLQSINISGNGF
Paired box protein Pax-6 (Homo sapiens), sequence (P26367 whole entry, looked up): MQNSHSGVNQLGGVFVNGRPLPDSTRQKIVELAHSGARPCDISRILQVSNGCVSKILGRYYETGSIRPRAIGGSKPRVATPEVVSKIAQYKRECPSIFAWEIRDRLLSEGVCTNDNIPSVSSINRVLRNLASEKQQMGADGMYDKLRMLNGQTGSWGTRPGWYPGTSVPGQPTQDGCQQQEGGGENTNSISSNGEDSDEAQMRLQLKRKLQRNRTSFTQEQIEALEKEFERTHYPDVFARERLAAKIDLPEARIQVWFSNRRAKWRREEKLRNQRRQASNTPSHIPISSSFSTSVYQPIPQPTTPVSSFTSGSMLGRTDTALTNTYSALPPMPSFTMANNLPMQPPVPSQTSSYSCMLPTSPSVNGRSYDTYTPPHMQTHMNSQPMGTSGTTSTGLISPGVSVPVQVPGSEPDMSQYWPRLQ
Hepatocyte nuclear factor 6 (Homo sapiens), sequence (Q9UBC0 whole entry, looked up): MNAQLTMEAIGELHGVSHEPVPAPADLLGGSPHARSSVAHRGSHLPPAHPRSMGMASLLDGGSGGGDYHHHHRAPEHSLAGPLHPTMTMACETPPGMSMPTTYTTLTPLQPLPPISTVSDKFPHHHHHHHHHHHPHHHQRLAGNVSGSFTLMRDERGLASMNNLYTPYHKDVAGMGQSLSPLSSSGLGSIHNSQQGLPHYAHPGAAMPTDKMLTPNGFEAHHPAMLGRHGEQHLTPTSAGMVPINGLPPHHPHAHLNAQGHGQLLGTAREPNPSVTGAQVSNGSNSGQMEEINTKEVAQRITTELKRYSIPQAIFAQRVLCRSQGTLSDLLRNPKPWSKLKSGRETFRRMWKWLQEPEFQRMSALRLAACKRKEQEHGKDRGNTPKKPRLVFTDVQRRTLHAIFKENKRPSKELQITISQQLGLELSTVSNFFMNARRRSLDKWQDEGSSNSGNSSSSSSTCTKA
Hypoxia-inducible factor 1-alpha (Homo sapiens), sequence (Q16665 whole entry, looked up): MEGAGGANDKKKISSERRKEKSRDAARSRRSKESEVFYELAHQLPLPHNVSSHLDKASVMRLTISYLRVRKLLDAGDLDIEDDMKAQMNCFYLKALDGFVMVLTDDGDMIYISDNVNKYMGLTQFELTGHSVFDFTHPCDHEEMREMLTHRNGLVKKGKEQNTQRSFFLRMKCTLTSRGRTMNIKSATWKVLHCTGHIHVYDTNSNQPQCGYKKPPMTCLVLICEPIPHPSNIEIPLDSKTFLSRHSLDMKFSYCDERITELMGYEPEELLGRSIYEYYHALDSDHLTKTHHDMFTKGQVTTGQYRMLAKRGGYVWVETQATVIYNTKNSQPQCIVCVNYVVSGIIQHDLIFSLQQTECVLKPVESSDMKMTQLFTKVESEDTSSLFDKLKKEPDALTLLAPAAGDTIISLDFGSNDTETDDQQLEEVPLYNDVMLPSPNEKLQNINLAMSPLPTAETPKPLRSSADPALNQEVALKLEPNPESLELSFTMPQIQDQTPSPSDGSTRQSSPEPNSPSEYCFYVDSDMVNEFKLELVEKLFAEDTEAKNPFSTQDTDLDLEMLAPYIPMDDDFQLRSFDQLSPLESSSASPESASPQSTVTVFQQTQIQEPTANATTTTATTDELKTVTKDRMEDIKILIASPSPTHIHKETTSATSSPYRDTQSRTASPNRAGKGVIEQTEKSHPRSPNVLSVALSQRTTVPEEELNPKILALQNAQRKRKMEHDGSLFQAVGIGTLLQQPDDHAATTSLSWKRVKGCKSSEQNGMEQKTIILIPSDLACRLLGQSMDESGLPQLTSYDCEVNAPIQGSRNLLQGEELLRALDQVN
Heat shock factor protein 1 (Homo sapiens), sequence (Q00613 whole entry, looked up): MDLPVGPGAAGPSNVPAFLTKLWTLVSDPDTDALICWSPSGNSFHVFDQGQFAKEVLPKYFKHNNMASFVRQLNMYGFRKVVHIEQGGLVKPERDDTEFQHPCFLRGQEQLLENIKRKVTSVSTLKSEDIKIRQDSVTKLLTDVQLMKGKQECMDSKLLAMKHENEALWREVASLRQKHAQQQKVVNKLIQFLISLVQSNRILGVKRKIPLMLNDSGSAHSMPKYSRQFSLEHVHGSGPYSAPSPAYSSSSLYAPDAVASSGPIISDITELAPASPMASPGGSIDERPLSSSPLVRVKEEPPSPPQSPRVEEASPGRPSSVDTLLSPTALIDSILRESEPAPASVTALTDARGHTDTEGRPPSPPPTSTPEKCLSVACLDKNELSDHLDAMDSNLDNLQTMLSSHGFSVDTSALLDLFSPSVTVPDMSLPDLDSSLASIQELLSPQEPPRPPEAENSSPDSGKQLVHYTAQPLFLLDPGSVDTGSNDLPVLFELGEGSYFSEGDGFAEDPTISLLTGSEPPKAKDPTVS

CC1CC(O)CC(C)(C)C1 (centres undefined)
not listed: [19] | [20]
inactive: all other assays above

CCNCCO
not listed: [9] | [14] | [18]
inactive: all other assays above

CCC1(c2ccccc2)C(=O)NCNC1=O
not listed: [6] | [12] | [13] | [14]
inactive: all other assays above

C=C1C[C@]23C[C@@]1(O)CC[C@H]2[C@@]12C=C[C@H](O)[C@@](C)(C(=O)O1)[C@H]2[C@@H]3C(=O)O
not listed: [15] | [19]
inactive: all other assays above
